What all share (assay): DAPPL (digital affinity profiling via proximity ligation, sequencing); 10 mM Tris-HCl pH 7.5, 50 mM NaCl, 1 mM DTT, 4% glycerol, room temperature, 30 min; GST-TFs on glutathione beads, 16-mer random dsDNA library, 0.1% formaldehyde crosslink after washing; high values mean tight binding
In one assay the target is T1, FLI1 (Homo sapiens, UniProt Q01543 1-452).
T1 sequence: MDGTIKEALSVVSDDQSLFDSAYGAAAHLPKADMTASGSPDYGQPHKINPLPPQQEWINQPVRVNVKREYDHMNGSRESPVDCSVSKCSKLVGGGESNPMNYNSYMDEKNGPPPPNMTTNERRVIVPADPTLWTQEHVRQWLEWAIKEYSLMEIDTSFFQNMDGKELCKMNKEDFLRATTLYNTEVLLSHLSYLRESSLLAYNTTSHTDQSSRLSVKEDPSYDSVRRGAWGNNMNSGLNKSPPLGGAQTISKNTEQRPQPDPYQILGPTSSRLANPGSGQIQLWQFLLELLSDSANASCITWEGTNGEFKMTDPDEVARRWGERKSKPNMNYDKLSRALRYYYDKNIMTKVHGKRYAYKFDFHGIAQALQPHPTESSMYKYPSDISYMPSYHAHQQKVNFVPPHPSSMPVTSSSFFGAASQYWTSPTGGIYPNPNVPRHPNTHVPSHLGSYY
The note with it: protein: recombinant; tags: N-terminal GST; dsDNA, one strand shown. An outline of the steps:
(§1)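 Pools of DNA-barcoded human transcription factors, expressed in yeast as GST fusions on glutathione beads and combined with a tag-only sample, were incubated with 200 nmole of a 16-mer random double-stranded DNA library. Incubation took 30 min at room temperature in Tris/NaCl/DTT/glycerol buffer and was followed by washing, 0.1% formaldehyde crosslinking, proximity ligation (BsaI/T4 ligase, 1 h, 37 °C), PCR amplification and sequencing on an Illumina NextSeq500. Binding signal is the ratio of a hexamer's read frequency for a factor to its frequency for the tag-only sample.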

The target in the next assay is T2, ELK1 (Homo sapiens, UniProt P19419 1-428).
T2 sequence: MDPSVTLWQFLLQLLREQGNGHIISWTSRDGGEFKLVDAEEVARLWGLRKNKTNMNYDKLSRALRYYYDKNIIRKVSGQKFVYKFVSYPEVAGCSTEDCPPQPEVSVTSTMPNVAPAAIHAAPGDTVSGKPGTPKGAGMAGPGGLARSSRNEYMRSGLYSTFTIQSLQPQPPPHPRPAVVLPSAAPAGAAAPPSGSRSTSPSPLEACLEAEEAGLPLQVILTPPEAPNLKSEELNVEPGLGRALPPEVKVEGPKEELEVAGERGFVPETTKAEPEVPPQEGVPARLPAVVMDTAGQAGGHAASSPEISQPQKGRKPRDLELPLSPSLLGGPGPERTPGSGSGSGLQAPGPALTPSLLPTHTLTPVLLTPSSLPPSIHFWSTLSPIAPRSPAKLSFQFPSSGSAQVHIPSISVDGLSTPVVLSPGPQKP
Particulars: protein: recombinant; tags: N-terminal GST; dsDNA, one strand shown. An outline of the steps: as §1

The next assay has as its target T3, GABPA (Homo sapiens, UniProt Q06546 1-454).
T3 sequence: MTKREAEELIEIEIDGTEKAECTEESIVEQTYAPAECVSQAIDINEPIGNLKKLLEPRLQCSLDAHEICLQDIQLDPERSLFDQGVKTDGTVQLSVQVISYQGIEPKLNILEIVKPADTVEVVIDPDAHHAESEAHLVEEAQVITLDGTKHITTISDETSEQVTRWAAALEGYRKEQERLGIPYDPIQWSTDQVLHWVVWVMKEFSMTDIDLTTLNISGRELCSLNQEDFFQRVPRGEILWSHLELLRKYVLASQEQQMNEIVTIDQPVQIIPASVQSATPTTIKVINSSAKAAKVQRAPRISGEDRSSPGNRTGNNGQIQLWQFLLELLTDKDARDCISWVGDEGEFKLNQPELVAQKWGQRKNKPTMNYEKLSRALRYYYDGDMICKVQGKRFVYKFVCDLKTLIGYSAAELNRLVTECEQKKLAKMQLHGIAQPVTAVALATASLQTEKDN
The note with it: protein: recombinant; tags: N-terminal GST; dsDNA, one strand shown. An outline of the steps: as §1

A further assay deals with T4, ERG (Homo sapiens, UniProt P11308 1-479).
T4 sequence: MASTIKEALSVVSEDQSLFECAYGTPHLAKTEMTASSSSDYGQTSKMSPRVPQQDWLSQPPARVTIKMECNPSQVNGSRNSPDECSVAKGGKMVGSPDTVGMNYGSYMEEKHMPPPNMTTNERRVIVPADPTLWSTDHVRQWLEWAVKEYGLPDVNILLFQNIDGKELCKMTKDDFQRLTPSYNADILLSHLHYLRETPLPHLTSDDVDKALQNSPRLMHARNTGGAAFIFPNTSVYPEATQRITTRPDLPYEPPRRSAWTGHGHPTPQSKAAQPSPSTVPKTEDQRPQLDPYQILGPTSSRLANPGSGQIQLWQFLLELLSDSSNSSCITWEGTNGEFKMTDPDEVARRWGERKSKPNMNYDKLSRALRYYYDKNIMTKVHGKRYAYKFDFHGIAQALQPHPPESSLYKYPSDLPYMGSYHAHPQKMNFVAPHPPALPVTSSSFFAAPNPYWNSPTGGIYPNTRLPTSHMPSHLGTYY
Particulars: protein: recombinant; tags: N-terminal GST; dsDNA, one strand shown. An outline of the steps:
as §1

A further assay concerns the target ELF1 (Homo sapiens, UniProt P32519 1-619). Particulars: protein: recombinant; tags: N-terminal GST; dsDNA, one strand shown. An outline of the steps: as §1
Another assay has as its target T5, EHF (Homo sapiens, UniProt Q9NZC4 1-300).
T5 sequence: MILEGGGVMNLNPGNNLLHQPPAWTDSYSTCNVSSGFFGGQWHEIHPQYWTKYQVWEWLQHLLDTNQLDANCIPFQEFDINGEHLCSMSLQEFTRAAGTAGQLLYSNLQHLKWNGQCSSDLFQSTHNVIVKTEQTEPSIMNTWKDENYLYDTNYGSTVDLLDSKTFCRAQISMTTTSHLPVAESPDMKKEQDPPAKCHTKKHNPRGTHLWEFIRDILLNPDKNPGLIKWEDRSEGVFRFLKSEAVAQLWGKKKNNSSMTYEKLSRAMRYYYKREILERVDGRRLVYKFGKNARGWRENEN
Particulars: protein: recombinant; tags: N-terminal GST; dsDNA, one strand shown. An outline of the steps:
as §1

The target in a further assay is SPI1 (Homo sapiens, UniProt P17947 1-270). The note with it: protein: recombinant; tags: N-terminal GST; dsDNA, one strand shown. An outline of the steps: as §1
The target in the next assay is SPIB (Homo sapiens, UniProt Q01892 1-262). Particulars: protein: recombinant; tags: N-terminal GST; dsDNA, one strand shown. In outline: as §1
For the next assay, the target named is T6, ELK3 (Homo sapiens, UniProt P41970 1-407).
T6 sequence: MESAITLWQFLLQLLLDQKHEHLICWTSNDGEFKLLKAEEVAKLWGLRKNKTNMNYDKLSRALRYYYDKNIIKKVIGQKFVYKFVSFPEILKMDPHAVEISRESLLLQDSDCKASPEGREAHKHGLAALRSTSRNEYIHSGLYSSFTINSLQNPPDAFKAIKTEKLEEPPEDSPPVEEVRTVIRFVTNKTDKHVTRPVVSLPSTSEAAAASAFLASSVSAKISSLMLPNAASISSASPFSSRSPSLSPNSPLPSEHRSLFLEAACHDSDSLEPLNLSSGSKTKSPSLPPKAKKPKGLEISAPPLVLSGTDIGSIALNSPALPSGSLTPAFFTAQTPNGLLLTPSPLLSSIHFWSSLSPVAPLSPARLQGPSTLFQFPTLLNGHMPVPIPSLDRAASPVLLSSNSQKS
The note with it: protein: recombinant; tags: N-terminal GST; dsDNA, one strand shown. An outline of the steps:
as §1

The target in the next assay is T7, FEV (Homo sapiens, UniProt Q99581 1-238).
T7 sequence: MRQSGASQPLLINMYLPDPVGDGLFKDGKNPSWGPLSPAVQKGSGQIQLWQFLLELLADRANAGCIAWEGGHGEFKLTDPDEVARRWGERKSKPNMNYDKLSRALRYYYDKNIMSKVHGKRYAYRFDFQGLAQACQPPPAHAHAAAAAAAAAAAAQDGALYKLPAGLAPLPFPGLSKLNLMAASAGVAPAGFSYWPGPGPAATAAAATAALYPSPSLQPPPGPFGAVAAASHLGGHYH
Particulars: protein: recombinant; tags: N-terminal GST; dsDNA, one strand shown. In outline:
as §1

In a further assay the target is ETV5 (Homo sapiens, UniProt P41161 1-510). The note with it: protein: recombinant; tags: N-terminal GST; dsDNA, one strand shown. In outline: as §1
The next assay concerns the target HSF1 (Homo sapiens, UniProt Q00613 1-529). Particulars: protein: recombinant; tags: N-terminal GST; chain copies: 3; dsDNA, one strand shown. An outline of the steps:
as §1

The target of a further assay is T8, SPIC (Homo sapiens, UniProt Q8N5J4 1-248).
T8 sequence: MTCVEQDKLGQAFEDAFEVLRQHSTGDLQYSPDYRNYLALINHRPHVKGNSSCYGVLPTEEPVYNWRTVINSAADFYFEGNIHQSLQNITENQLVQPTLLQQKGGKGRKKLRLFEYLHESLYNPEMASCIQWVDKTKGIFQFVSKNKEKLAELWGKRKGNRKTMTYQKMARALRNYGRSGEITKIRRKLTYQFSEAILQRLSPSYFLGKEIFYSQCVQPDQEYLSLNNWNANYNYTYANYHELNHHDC
Particulars: protein: recombinant; tags: N-terminal GST; dsDNA, one strand shown. An outline of the steps: as §1

A further assay addresses ELF4 (Homo sapiens, UniProt Q99607 1-663). The note with it: protein: recombinant; tags: N-terminal GST; dsDNA, one strand shown. An outline of the steps: as §1
In the next assay the target is T9, ELK4 (Homo sapiens, UniProt P28324-2 1-405).
T9 sequence: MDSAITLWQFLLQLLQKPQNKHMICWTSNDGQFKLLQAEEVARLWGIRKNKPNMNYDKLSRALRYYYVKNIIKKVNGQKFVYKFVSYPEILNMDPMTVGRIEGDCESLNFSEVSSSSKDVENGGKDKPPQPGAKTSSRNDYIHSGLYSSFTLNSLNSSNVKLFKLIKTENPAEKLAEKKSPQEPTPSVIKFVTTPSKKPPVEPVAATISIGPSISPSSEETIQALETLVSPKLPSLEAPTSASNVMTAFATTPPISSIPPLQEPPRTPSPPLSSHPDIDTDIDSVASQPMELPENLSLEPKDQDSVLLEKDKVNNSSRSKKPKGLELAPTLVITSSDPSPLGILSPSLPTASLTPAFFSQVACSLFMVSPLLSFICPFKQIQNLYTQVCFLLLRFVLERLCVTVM
The note with it: protein: recombinant; tags: N-terminal GST; dsDNA, one strand shown. In outline: as §1

The next assay has as its target T10, ETV2 (Homo sapiens, UniProt O00321 1-342).
T10 sequence: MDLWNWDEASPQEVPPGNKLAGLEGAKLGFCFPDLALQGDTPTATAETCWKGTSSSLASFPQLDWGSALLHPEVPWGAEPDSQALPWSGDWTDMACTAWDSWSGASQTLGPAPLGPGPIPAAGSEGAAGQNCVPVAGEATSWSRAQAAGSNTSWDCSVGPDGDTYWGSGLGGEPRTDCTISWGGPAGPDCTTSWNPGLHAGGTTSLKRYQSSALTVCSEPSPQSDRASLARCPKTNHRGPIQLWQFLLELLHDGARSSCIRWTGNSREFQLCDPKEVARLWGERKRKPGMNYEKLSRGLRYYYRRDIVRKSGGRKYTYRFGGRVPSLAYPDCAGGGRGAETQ
The note with it: protein: recombinant; tags: N-terminal GST; dsDNA, one strand shown. An outline of the steps: as §1

The target in the next assay is T11, ELF3 (Homo sapiens, UniProt P78545 1-371).
T11 sequence: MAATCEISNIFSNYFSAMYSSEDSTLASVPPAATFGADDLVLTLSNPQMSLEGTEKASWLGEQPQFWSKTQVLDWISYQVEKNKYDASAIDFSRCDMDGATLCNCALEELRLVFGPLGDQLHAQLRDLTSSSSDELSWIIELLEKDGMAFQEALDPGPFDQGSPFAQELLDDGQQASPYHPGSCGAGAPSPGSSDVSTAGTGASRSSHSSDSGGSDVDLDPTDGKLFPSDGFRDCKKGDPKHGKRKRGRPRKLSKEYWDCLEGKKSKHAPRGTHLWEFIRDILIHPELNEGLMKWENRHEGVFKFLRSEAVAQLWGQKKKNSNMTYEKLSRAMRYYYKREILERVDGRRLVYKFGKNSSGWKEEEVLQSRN
Particulars: protein: recombinant; tags: N-terminal GST; dsDNA, one strand shown. An outline of the steps: as §1

A further assay has as its target CRX (Homo sapiens, UniProt O43186 1-299). Particulars: protein: recombinant; tags: N-terminal GST; dsDNA, one strand shown. An outline of the steps: as §1
A further assay has as its target ETV1 (Homo sapiens, UniProt P50549 1-477). The note with it: protein: recombinant; tags: N-terminal GST; dsDNA, one strand shown. In outline:
as §1

Chain of ETV5 (P41161 whole entry): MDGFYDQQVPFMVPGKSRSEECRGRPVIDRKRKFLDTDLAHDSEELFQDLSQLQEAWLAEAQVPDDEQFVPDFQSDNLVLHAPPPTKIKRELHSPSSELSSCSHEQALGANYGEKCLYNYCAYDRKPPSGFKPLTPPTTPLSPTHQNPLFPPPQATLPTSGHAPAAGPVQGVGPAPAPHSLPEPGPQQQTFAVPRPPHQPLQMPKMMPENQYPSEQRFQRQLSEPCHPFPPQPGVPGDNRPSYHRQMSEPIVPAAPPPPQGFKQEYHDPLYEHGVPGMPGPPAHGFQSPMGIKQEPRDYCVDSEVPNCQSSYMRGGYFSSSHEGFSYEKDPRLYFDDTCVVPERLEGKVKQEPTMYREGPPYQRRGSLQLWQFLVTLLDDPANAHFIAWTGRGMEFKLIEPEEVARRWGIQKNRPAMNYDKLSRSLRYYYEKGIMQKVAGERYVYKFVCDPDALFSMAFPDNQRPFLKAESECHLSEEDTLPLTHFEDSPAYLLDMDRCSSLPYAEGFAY
Chain of CRX (O43186 whole entry): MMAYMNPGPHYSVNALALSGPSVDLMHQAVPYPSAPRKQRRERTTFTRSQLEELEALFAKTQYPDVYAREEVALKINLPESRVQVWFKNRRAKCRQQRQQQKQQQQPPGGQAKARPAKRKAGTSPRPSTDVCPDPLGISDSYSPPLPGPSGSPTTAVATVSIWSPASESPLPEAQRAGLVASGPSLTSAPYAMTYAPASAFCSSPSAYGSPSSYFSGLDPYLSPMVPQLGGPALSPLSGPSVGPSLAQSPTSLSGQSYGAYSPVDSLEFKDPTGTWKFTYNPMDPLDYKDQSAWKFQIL
Chain of ETV1 (P50549 whole entry): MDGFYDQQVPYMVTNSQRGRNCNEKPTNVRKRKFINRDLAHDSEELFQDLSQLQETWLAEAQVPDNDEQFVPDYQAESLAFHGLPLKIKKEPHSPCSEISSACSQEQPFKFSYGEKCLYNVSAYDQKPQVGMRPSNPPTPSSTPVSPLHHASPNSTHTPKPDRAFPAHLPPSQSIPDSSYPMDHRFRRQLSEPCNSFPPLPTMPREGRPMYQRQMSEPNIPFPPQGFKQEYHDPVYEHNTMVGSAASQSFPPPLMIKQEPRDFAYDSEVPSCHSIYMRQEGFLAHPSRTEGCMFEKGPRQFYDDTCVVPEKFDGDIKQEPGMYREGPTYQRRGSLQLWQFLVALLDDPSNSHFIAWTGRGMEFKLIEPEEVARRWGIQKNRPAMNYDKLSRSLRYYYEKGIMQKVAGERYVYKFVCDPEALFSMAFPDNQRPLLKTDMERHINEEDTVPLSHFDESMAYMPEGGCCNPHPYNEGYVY
Chain of ELF1 (P32519 whole entry): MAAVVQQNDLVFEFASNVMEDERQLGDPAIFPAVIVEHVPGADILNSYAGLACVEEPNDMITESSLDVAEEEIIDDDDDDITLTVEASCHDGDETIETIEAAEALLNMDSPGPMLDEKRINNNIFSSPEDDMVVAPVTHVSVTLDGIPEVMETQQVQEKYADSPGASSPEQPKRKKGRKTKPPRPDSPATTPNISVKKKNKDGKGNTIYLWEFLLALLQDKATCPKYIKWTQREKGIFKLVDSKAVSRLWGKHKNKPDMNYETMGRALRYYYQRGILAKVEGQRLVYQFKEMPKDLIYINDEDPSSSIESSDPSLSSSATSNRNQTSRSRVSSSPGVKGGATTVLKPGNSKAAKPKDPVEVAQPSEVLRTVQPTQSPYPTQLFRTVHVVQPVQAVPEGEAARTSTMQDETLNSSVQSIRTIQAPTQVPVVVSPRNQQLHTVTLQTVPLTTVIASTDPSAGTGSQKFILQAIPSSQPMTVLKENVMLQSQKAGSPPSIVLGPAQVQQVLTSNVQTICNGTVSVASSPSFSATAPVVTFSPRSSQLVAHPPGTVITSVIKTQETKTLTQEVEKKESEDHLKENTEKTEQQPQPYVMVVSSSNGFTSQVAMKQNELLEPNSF
Chain of HSF1 (Q00613 whole entry): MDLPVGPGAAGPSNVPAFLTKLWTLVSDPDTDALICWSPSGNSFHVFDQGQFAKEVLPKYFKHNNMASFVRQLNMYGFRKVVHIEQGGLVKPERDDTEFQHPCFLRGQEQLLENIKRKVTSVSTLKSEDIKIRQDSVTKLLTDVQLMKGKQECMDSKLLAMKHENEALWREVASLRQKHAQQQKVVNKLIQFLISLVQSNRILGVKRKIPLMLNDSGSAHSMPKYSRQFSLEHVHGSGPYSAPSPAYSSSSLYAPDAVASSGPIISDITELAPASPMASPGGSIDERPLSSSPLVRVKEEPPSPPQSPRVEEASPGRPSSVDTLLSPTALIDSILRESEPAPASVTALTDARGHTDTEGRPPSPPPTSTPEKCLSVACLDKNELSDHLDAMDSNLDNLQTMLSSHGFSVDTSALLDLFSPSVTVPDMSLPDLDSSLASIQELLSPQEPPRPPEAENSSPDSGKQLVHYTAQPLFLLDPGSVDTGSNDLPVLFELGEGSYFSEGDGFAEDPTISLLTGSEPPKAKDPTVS
Chain of ELF4 (Q99607 whole entry): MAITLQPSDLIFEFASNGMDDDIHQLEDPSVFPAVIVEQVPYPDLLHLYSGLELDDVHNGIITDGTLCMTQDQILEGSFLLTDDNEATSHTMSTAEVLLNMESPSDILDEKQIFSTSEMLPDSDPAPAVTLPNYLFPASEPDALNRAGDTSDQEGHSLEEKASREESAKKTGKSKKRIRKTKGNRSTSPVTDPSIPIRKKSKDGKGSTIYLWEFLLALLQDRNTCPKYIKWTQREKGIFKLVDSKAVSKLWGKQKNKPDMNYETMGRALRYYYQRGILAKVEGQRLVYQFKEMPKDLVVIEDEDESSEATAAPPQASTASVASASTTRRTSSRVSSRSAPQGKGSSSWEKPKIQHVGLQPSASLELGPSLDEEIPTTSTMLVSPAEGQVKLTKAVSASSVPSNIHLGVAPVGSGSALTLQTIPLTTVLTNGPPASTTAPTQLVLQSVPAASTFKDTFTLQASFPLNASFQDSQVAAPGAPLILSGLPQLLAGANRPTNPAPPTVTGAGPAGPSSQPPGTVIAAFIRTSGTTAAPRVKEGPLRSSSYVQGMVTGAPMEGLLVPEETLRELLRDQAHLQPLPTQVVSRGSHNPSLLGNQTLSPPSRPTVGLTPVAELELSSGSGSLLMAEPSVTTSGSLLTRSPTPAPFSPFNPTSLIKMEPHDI
Chain of SPIB (Q01892 whole entry): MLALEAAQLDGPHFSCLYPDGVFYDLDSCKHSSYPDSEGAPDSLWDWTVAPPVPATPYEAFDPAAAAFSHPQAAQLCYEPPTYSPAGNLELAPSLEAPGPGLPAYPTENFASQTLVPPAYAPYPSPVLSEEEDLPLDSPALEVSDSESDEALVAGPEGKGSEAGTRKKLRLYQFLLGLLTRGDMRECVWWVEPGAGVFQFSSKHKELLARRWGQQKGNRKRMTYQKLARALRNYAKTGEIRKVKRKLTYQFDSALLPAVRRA

For the sequence CTTCTA, the binding signal is 1.39 fold enrichment (6-mer frequency, TF over GST control) in the assay with FLI1; 1.41 fold enrichment (6-mer frequency, TF over GST control) with ELK1; 1.44 fold enrichment (6-mer frequency, TF over GST control) with GABPA; 1.32 fold enrichment (6-mer frequency, TF over GST control) in the assay with ERG; 1.52 fold enrichment (6-mer frequency, TF over GST control) with ELF1; 1.54 fold enrichment (6-mer frequency, TF over GST control) in the assay with EHF. In addition, the binding signal in the assay with SPI1 is 1.41 fold enrichment (6-mer frequency, TF over GST control); in the assay with SPIB it was 1.48 fold enrichment (6-mer frequency, TF over GST control); with ELK3 it was 1.34 fold enrichment (6-mer frequency, TF over GST control); in the assay with FEV, 1.4 fold enrichment (6-mer frequency, TF over GST control); with ETV5, 1.46 fold enrichment (6-mer frequency, TF over GST control); with HSF1, 3.31 fold enrichment (6-mer frequency, TF over GST control). For the same sequence, the binding signal with SPIC was 1.28 fold enrichment (6-mer frequency, TF over GST control); with ELF4, 1.38 fold enrichment (6-mer frequency, TF over GST control); in the assay with ELK4, 1.53 fold enrichment (6-mer frequency, TF over GST control); with ETV2, 1.49 fold enrichment (6-mer frequency, TF over GST control); with ELF3, 1.42 fold enrichment (6-mer frequency, TF over GST control); with CRX, 1.87 fold enrichment (6-mer frequency, TF over GST control). Also, the binding signal with ETV1 was 1.49 fold enrichment (6-mer frequency, TF over GST control).

The values above are taken from article PMC7862700, “An all-to-all approach to the identification of sequence-specific readers for epigenetic DNA modifications on cytosine”.
